From PubChem BioAssay
For some of these results: Measured potencies and affinities stand elsewhere. Calls of active or inactive are those of the source.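 How the source made its calls, unless noted: active means membrane potential signal rise above negative control mean plus 3 SD in both duplicates, also active in the earlier TRPC4 screen; inactive means the rest.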

Key:
[1] = tested on: TRPC4 beta (transient receptor potential cation channel C4), mouse; assay: activators of mouse TRPC4 channel, confirmation, cell-based, Fluo4 calcium, HEK293 TRPC4beta/mu-opioid, duplicates, 10 µM (AID 2426;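 active means fluorescence ratio normalized to control raised more than 50% in primary screen plus both repeat runs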); settings: Fluo4 calcium fluorescence, at 10 µM; stronger effect = higher value
[2] = tested on: transient receptor potential cation channel C4 beta (TRPC4), mouse; assay: activators of mouse TRPC4 channel, confirmation, cell-based, second round, Fluo4, HEK293 TRPC4beta/mu-opioid, 1 µM (AID 2461;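 active means primary screen active and over 50% activation in each of two duplicate runs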); settings: Fluo4 calcium fluorescence, at 1 µM; stronger effect = higher value
[3] = tested on: TRPC4 (transient receptor potential cation channel C4 beta), mouse; assay: positive allosteric modulators of mouse TRPC4, confirmation, cell-based, second round, Fluo-4, HEK293 TRPC4beta/mu-opioid, 1 µM (AID 2554;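 active means primary screen hit whose fluorescence ratio, in both repeats, exceeds the weak agonist control mean by 3 SD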); settings: DAMGO EC20, Fluo-4 calcium flux, at 1 µM; stronger effect = higher value
[4] = tested on: TRPC4 beta (transient receptor potential cation channel C4), mouse; assay: positive allosteric modulators of mouse TRPC4, confirmation, cell-based, Fluo-4, HEK293 TRPC4beta/mu-opioid (AID 2555;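 active means primary screen hit whose calcium fluorescence ratio, in both repeats, exceeds the weak agonist control mean by 3 SD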); settings: DAMGO EC20, Fluo-4 calcium flux, at 10 µM; stronger effect = higher value
[5] = target: Short transient receptor potential channel 4 (Mus musculus) (UniProt Q9QUQ5); assay: inhibitors of mouse TRPC4 channel, confirmation, cell-based, Fluo4, HEK293 TRPC4beta/mu-opioid (AID 2636;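 active means calcium signal cut by more than 3 SD below the full-agonist control yet still positive, in both repeats and the earlier primary screen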); settings: DAMGO, Fluo4 calcium flux, at 10 µM; stronger effect = higher value
[6] = target: Short transient receptor potential channel 4 (Mus musculus) (UniProt Q9QUQ5); assay: inhibitors of mouse TRPC4 channel, confirmation, cell-based, second round, Fluo4, HEK293 TRPC4beta/mu-opioid, 1 µM (AID 2637;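 active means calcium signal ratio cut to more than 3 SD under the fully stimulated control mean yet still positive, in both repeats and the primary screen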); settings: Fluo4 calcium flux, DAMGO, at 1 µM; stronger effect = higher value
[7] = target: Short transient receptor potential channel 4 (Mus musculus) (UniProt Q9QUQ5); assay: mouse TRPC4 channel activators, dose response, cell-based, HEK293 TRPC4/mu-opioid, Fluo-4 calcium (AID 434937;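 active means primary screen activator hit with a dose response curve and TRPC4 channel activation at any tested dose; inactive means no activation, no dose response, or not a primary hit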)
[8] = target: Short transient receptor potential channel 4 (Mus musculus) (UniProt Q9QUQ5); assay: TRPC4 positive allosteric modulators, dose response, cell-based, HEK293 TRPC4/mu-opioid, Fluo-4 calcium, EC20 DAMGO (AID 434941;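 active means earlier screen potentiator hit that boosts the TRPC4 ion channel at some dose, with a dose response; inactive means no potentiation, no dose response, or not a prior hit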;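 further: calcium entry triggered by an EC20 dose of DAMGO at the co-expressed mu-opioid receptor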)
[9] = target: Short transient receptor potential channel 4 (Mus musculus) (UniProt Q9QUQ5); assay: mouse TRPC4 channel inhibitors, dose response, cell-based, HEK293 TRPC4/mu-opioid, Fluo-4 calcium (AID 434942;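 active means primary screen inhibitor hit that blocks the TRPC4 channel at some tested dose, yielding a dose curve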)
[10] = target: Short transient receptor potential channel 6 (Mus musculus) (UniProt Q61143); assay: inhibition of mouse TRPC6 channel, confirmation, selectivity assay for TRPC4 inhibitor project, cell-based, HEK293, membrane potential dye, duplicate (AID 434948;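 active means active in primary screen and both duplicates, each dropping signal beyond three positive-control SD with fluorescence still positive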); settings: HEK293 TRPC6, membrane potential dye fluorescence, at 10 µM, stimulated with maximal-effect acetylcholine; stronger effect = higher value
[11] = target: Short transient receptor potential channel 6 (Mus musculus) (UniProt Q61143); assay: activation of mouse TRPC6 channel, confirmation, selectivity assay for TRPC4 activator project, cell-based, HEK293, membrane potential dye, duplicate (AID 434950); settings: HEK293 TRPC6, membrane potential fluorescence, at 10 µM; stronger effect = higher value
[12] = target: Short transient receptor potential channel 6 (Mus musculus) (UniProt Q61143); assay: TRPC6 potentiation by TRPC4 potentiator hits, confirmation, selectivity assay for TRPC4 potentiator project, HEK293 cells, membrane potential dye, duplicate (AID 434952;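 active means compound raising the membrane signal above positive-control mean plus 3 SD in both repeats, and a primary screen hit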); settings: HEK293 TRPC6, membrane potential dye fluorescence, at 10 µM, maximal acetylcholine added after compound; stronger effect = higher value
[13] = target: Short transient receptor potential channel 4 (Mus musculus) (UniProt Q9QUQ5); assay: calcium flux activators in TRPC4/5HT1a cells, counter-screen for TRPC4 activator project, cell-based, second counter screen, HEK293 TRPC4/5HT1a, Fluo-4 (AID 434977;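 active means calcium signal rise above buffer-control mean plus 5 SD in both duplicates, and also a hit in the primary screen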); settings: Fluo-4 calcium flux, at 10 µM; stronger effect = higher value
[14] = calcium flux inhibitors in TRPC4/5HT1a cells, confirmation, counter-screen for TRPC4 inhibitor project, cell-based, second counter screen, HEK293 TRPC4/5HT1a, Fluo-4 (AID 434978;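 active means primary screen active whose calcium signal fell more than 3 SD beyond the full-serotonin control mean in both duplicate plates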;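 further: serotonin given first at submaximal then at maximal dose after compound preincubation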); settings: Fluo-4 calcium flux, at 10 µM, serotonin added to trigger calcium flux; stronger effect = higher value
[15] = tested on: TRPC4 (mouse), co-expressed with 5HT1a in HEK293; assay: calcium flux potentiators in TRPC4/5HT1a cells, confirmation, counter-screen for TRPC4 potentiator project, cell-based, second counter screen, HEK293 TRPC4/5HT1a, Fluo-4 (AID 434979;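 active means signal rise over 3 SD above mean of control wells given weak agonist, in both repeats and first screen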); settings: Fluo-4 calcium flux, at 10 µM, serotonin added at its EC20 dose; stronger effect = higher value
[16] = calcium flux activation in mu-opioid HEK293 cells, confirmation, counter-screen for TRPC4 activator project, cell-based, HEK293 mu-opioid receptor line (AID 449723;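 active means hit in primary screen, with calcium signal over 5 SD above buffer well mean in both duplicates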;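 further: counter screen cells carry the mu-opioid receptor alone and lack TRPC4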); settings: Fluo-4 calcium fluorescence, at 10 µM; stronger effect = higher value
[17] = calcium flux enhancement in mu-opioid HEK293 cells, confirmation, counter-screen for TRPC4 allosteric potentiator project, cell-based, HEK293 mu-opioid receptor line (AID 449724;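 active means calcium signal rise more than 3 SD above the low-dose agonist control mean, in both duplicate plates and the primary screen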); settings: Fluo-4 calcium flux, at 10 µM, compound added before EC20 DAMGO stimulus; stronger effect = higher value

Short transient receptor potential channel 4 (Mus musculus), sequence (Q9QUQ5 whole entry, looked up): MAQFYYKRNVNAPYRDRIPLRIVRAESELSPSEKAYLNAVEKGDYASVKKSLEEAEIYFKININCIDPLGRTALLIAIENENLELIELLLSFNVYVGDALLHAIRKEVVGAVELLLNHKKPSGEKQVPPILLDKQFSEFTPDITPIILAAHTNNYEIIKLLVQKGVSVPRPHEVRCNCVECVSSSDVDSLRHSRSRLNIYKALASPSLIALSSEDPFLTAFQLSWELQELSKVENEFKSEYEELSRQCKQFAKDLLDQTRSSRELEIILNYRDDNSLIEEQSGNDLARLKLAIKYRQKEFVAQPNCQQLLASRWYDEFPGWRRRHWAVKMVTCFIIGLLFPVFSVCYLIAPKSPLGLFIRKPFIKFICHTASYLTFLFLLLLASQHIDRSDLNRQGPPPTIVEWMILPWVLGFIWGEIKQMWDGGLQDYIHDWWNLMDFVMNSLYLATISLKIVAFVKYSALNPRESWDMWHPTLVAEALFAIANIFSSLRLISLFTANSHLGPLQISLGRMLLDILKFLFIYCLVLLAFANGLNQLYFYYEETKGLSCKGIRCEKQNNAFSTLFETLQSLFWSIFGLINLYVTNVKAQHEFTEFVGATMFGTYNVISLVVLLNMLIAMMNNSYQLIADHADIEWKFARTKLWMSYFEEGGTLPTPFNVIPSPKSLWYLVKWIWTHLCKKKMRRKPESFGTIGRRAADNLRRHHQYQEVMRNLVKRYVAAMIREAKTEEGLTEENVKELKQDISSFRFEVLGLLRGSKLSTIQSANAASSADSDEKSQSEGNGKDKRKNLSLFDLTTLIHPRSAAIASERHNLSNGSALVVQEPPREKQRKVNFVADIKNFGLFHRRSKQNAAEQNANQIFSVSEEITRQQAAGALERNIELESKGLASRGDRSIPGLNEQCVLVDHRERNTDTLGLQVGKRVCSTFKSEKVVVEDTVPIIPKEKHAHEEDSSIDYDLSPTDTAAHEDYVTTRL
Short transient receptor potential channel 6 (Mus musculus), sequence (Q61143 whole entry, looked up): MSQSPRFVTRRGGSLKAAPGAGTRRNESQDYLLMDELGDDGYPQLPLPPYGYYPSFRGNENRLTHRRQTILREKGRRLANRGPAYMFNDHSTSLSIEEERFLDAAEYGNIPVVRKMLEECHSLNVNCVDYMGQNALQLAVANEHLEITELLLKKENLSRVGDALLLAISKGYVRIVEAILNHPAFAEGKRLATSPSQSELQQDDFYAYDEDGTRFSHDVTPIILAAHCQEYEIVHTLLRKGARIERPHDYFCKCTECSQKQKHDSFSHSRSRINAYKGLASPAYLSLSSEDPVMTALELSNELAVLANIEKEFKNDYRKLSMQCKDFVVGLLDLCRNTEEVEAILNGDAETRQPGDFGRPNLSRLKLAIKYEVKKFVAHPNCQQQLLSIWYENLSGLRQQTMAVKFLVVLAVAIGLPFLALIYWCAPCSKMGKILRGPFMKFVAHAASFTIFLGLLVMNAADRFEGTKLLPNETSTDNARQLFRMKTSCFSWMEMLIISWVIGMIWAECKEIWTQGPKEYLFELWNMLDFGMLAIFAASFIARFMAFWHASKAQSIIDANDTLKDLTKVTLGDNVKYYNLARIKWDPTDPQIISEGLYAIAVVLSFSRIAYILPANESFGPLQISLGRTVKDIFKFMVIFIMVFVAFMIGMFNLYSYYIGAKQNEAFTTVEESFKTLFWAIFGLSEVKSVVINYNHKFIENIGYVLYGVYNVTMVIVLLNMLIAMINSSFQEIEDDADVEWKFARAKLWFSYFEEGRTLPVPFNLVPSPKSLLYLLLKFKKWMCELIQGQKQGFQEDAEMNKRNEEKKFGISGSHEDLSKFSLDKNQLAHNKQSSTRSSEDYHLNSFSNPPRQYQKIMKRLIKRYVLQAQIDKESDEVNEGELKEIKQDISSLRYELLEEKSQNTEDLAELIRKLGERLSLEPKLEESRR

COc1ccc(CCNC(=O)Cn2cnc3c(cnn3C(C)(C)C)c2=O)cc1OC
active: potentiation [15] 7.92%
inactive: outcome [1] | outcome [2] | outcome [3] | outcome [4] | outcome [5] | outcome [6] | outcome [7] | outcome [8] | outcome [9] | outcome [10] | outcome [11] | outcome [12] | outcome [13] | outcome [14] | outcome [16] | outcome [17]

Cc1ccc(S(=O)(=O)N2CCN(c3cc4c(cc3[N+](=O)[O-])n(C)c(=O)n4C)CC2)cc1
active: potentiation [15] 10.6%
inactive: outcome [1] | outcome [2] | outcome [3] | outcome [4] | outcome [5] | outcome [6] | outcome [7] | outcome [8] | outcome [9] | outcome [10] | outcome [11] | outcome [12] | outcome [13] | outcome [14] | outcome [16] | outcome [17]

Cc1cc(OCC(=O)NNC(=S)NC(=O)c2ccc(Br)o2)ccc1Cl
active: potentiation [4] 10%
inactive: outcome [1] | outcome [2] | outcome [3] | outcome [5] | outcome [6] | outcome [7] | outcome [8] | outcome [9] | outcome [10] | outcome [11] | outcome [12] | outcome [13] | outcome [14] | outcome [15] | outcome [16] | outcome [17]

COC(=O)C1=C(C)NC2=C(C(=O)c3ccccc32)C1c1ccc(-c2ccc(C(=O)O)cc2)o1 (centres undefined)
inactive: outcome [1] | outcome [2] | outcome [3] | outcome [4] | outcome [5] | outcome [6] | outcome [7] | outcome [8] | outcome [9] | outcome [10] | outcome [11] | outcome [12] | outcome [13] | outcome [14] | outcome [15] | outcome [16]
active: activation [17] 1780%

Cc1ccc(/C=N/NC(=O)C2COc3ccccc3O2)s1 (centres undefined)
inactive: outcome [1] | outcome [2] | outcome [3] | outcome [4] | outcome [5] | outcome [6] | outcome [7] | outcome [8] | outcome [9] | outcome [10] | outcome [11] | outcome [12] | outcome [13] | outcome [14] | outcome [16] | outcome [17]
active: potentiation [15] 22.2%

CN(C)CCOc1ccc2ccccc2c1
inactive: outcome [1] | outcome [2] | outcome [5] | outcome [6] | outcome [7] | outcome [8] | outcome [9] | outcome [10] | outcome [11] | outcome [12] | outcome [13] | outcome [14] | outcome [16] | outcome [17]
active: potentiation [3] 8% | potentiation [4] 14% | potentiation [15] 19.8%

CN(CCNC(=O)c1ccc(/C=N/O)nc1)Cc1ccccc1
inactive: outcome [1] | outcome [2] | outcome [5] | outcome [6] | outcome [7] | outcome [8] | outcome [9] | outcome [10] | outcome [11] | outcome [12] | outcome [13] | outcome [14] | outcome [16] | outcome [17]
active: potentiation [3] 18% | potentiation [4] 8% | potentiation [15] 19.6%

CC1(C(=O)OCc2cc(=O)n3cc(Br)ccc3n2)CC1(Cl)Cl (centres undefined)
active: potentiation [3] 15% | potentiation [4] 84% | potentiation [15] 56.2%
inactive: outcome [1] | outcome [2] | outcome [5] | outcome [6] | outcome [7] | outcome [8] | outcome [9] | outcome [10] | outcome [11] | outcome [12] | outcome [13] | outcome [14] | outcome [16] | outcome [17]

Cc1cc(Nc2ccc3c(c2)OCCO3)c2cc(Cl)ccc2n1
inactive: outcome [1] | outcome [2] | outcome [3] | outcome [4] | outcome [5] | outcome [6] | outcome [7] | outcome [8] | outcome [9] | outcome [10] | outcome [11] | outcome [12] | outcome [13] | outcome [14] | outcome [15] | outcome [16] | outcome [17]

Fc1ccc2c(c1)C(c1ccncc1)=NNC(c1ccc(Cl)cc1)=N2
inactive: outcome [1] | outcome [2] | outcome [3] | outcome [4] | outcome [5] | outcome [6] | outcome [7] | outcome [8] | outcome [9] | outcome [10] | outcome [11] | outcome [12] | outcome [13] | outcome [14] | outcome [15] | outcome [16] | outcome [17]

CC(=O)c1ccc(N2CCN(C(=O)CCS(=O)(=O)c3ccc4c(c3)NC(=O)CS4)CC2)cc1
inactive: outcome [1] | outcome [2] | outcome [3] | outcome [4] | outcome [5] | outcome [6] | outcome [7] | outcome [8] | outcome [9] | outcome [10] | outcome [11] | outcome [12] | outcome [13] | outcome [14] | outcome [16] | outcome [17]
active: potentiation [15] 20.9%

Cc1oc(-c2cccc(F)c2)nc1CN(Cc1ccccc1)C[C@@H]1CCC(=O)N1
inactive: outcome [1] | outcome [2] | outcome [3] | outcome [4] | outcome [5] | outcome [6] | outcome [7] | outcome [8] | outcome [9] | outcome [10] | outcome [11] | outcome [12] | outcome [13] | outcome [14] | outcome [15] | outcome [16] | outcome [17]

Cc1ccc(CNC(=O)CCC2CCCN(Cc3cc4ccccc4o3)C2)o1 (centres undefined)
inactive: outcome [1] | outcome [2] | outcome [3] | outcome [4] | outcome [5] | outcome [6] | outcome [7] | outcome [8] | outcome [9] | outcome [10] | outcome [11] | outcome [12] | outcome [13] | outcome [14] | outcome [15] | outcome [16] | outcome [17]

CC(Sc1nc2sc3c(c2c(=O)n1-c1ccccc1)CCCC3)C(=O)O (centres undefined)
inactive: outcome [1] | outcome [2] | outcome [3] | outcome [5] | outcome [6] | outcome [7] | outcome [8] | outcome [9] | outcome [10] | outcome [11] | outcome [12] | outcome [13] | outcome [14] | outcome [16] | outcome [17]
active: potentiation [4] 12% | potentiation [15] 22.2%

CCn1c(C)nc2cc(C(=O)N/N=C/c3cccc(O)c3O)ccc21
inactive: outcome [1] | outcome [2] | outcome [5] | outcome [6] | outcome [7] | outcome [8] | outcome [9] | outcome [10] | outcome [11] | outcome [12] | outcome [13] | outcome [14] | outcome [16] | outcome [17]
active: potentiation [3] 79% | potentiation [4] 50% | potentiation [15] 23%

COc1cccc(N2C(=O)CC(N3CCN(CCN=CC4=C(O)CC(C)(C)CC4=O)CC3)C2=O)c1 (centres undefined)
active: potentiation [15] 15.8%
inactive: outcome [1] | outcome [2] | outcome [3] | outcome [4] | outcome [5] | outcome [6] | outcome [7] | outcome [8] | outcome [9] | outcome [10] | outcome [11] | outcome [12] | outcome [13] | outcome [14] | outcome [16] | outcome [17]

COc1ccc2c(c1)c1ncn(CCN3CCCC3)c(=O)c1n2C
inactive: outcome [1] | outcome [2] | outcome [4] | outcome [5] | outcome [6] | outcome [7] | outcome [8] | outcome [9] | outcome [10] | outcome [11] | outcome [12] | outcome [13] | outcome [14] | outcome [16] | outcome [17]
active: potentiation [3] 13% | potentiation [15] 12.8%
